These compounds were tested against Solute carrier family 2, facilitated glucose transporter member 1 (Homo sapiens) (UniProt P11166) (assay: ST_JUDE_LEISH: Cytotoxicity at 2uM final concentration against transgenic Leishmania Mexicana promastigotes LmGLUT1 that are glucose transport deficient and complemented with the human glucose transporter GLUT1. Activity is measured by DNA content using SYBR green in vitro).
Sequence of Solute carrier family 2, facilitated glucose transporter member 1 (Homo sapiens) (P11166 whole entry): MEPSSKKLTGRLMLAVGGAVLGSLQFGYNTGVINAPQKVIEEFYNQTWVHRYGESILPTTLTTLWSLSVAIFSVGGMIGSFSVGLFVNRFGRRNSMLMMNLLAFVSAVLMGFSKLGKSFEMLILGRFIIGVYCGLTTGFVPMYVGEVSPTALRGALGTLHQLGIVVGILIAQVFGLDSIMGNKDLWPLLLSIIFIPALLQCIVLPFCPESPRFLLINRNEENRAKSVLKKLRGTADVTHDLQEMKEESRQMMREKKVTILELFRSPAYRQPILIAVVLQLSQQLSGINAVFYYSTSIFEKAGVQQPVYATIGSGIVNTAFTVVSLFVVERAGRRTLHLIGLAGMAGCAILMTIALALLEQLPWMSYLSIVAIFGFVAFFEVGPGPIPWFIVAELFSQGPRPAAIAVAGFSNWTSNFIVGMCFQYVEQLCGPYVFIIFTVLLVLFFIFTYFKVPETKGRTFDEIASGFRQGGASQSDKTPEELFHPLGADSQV
Format: functional
`Cc1nc2ccc3ccc(CNc4ccc(C(=O)N[C@@H](CCC(=O)O)C(=O)N[C@@H](Cc5cccs5)C(=O)O)c(F)c4)cc3c2c(=O)[nH]1` showed an inhibition of 6.55%.
In the case of `O=C(NCCc1ccc(F)cc1)c1ccc(N2CCN(c3ccncc3)CC2)nc1`, the inhibition is reported as 2.72%.
With `Oc1ccc(CCNc2nc(NCc3cccc(OCc4cccc(F)c4)c3)nc(N3CCNCC3)n2)cc1` the inhibition was -1.28%.
`Nc1nc(O)c2c(n1)CCc1c(Br)cccc1-2` was tested, and the inhibition was -1.17%.
For `COc1ccc2nccc([C@@H](O)CN3CCC(NCc4cc5ccccc5[nH]4)CC3)c2c1`, the inhibition was 17%.
With `c1ccc(Oc2ccc(Nc3ccnc4cc(-c5csc(CN6CCCCC6)n5)ccc34)cc2)nc1` the inhibition was 0.24%.
Compound `Cc1c(-c2cccc(NC(=O)C(C)(C)Oc3ccc(Cl)cc3)c2)nc2ncccn12` has an inhibition of -0.94%.
In the case of `COc1cccc(CNC[C@@H](O)[C@H](Cc2ccccc2)NC(=O)c2cc(NC(C)C)cc(N3CCCCS3(=O)=O)c2)c1`, the inhibition is reported as -0.22%.
`O=C(NC1CCN(c2ccnc3cc(Cl)ccc23)C1)c1ccc(F)cc1` (stereo not given) was tested, and the inhibition was 2.4%.
For `Cc1c(C(C)(C)C)ccc2nc(N)nc(N)c12`, the inhibition was 64%.
For `O=C(NCCN1CCCCC1)c1ccc(Nc2nccc(Nc3ccc(Oc4ccccc4)cc3)n2)cc1`, the inhibition was 7.53%.
`O=C(Nc1cccc(OCc2ccccc2)c1)c1ccc(CN2CCC(Cc3ccccc3)CC2)cc1` gave an inhibition of -0.83%.
`NCCNc1ccc([N+](=O)[O-])cc1C(=O)Nc1cccc(Cl)c1` was tested, and the inhibition was 2.71%.
Compound `CC(=O)c1c(CC(=O)O)c2ccccc2n1O` has an inhibition of 2.28%.
`Cc1ccc2nc(C)cc(NC(=O)Nc3ccc(N(C)C)cc3)c2c1` showed an inhibition of 7.58%.
For `COc1ccccc1C1CCN(C2CCC(NC(=O)/C=C/c3cc(C(F)(F)F)ccc3F)CC2)CC1` (stereo not given), the inhibition was 2.98%.
With `NCC(=O)Nc1cccc(Nc2nccc(-c3c(-c4cccc(NC(=O)c5ccccc5)c4)nn4ccccc34)n2)c1` the inhibition was 3.36%.
For `Cc1nnc2c(NC(=O)NC3CCCC3)cc3cc(-c4ccc(CN5CCN(C)CC5)cc4)ccc3n12`, the inhibition was 7.2%.
`CCOC(=O)c1ccc(NC(=O)N(Cc2ccc(-c3cccc(CN4CCNCC4)c3)cc2)C2CCN(Cc3ccccc3)CC2)cc1` gave an inhibition of 2.49%.
Compound `COc1ccc2nccc([C@@H](O)CN3CCC(NC(=O)/C=C/c4c[nH]c5c(C)cccc45)CC3)c2c1` has an inhibition of 1.59%.
Work on `CC[C@H](C)CNC(=O)c1cncc(-c2cccc(CNC3Cc4ccccc4C3)c2)c1` yielded an inhibition of -0.1%.
Work on `Cc1cccc2nc(-c3ccc(-c4ccc(CN5CCOCC5)cc4)cc3)[nH]c12` yielded an inhibition of 4.34%.
Work on `CC(C)Cn1c(Sc2ccc(C#N)c([N+](=O)[O-])c2)nnc1-c1ccc(N(C)C)cc1` yielded an inhibition of -0.55%.
Work on `COc1cc(Br)c(S(=O)(=O)n2cc(CN3CCC(N)CC3)c3cc(Cl)ccc32)cc1OC` yielded an inhibition of 1.4%.
With `COc1ccccc1C1CCN(C2CCC(NC(=O)c3cc(-c4ccc(Cl)cc4)cs3)CC2)CC1` (stereo not given) the inhibition was -0.61%.
`CN1CCC(C(=O)N(Cc2ccc(-c3ccc(CNCCc4ccc(S(C)(=O)=O)cc4)cn3)cc2)Cc2cccc(F)c2)CC1` showed an inhibition of 1.69%.
In the case of `CCNS(=O)(=O)c1ccc(Oc2ccc([N+](=O)[O-])cc2)cc1`, the inhibition is reported as 0.11%.
In the case of `O=C(Nc1ccc(Cn2ncc(N3CCCNCC3)c(Cl)c2=O)cc1)Nc1ccc(OCc2ccccc2)cc1`, the inhibition is reported as -0.85%.
Work on `COc1ccc(-c2cccc(NC(=O)c3cccc(Cl)c3)c2)cc1CN1CCN(C)CC1` yielded an inhibition of 11.2%.
Compound `CCCN(CCC)C(=O)c1cc(C(=O)N[C@@H](Cc2ccccc2)[C@H](O)CNC(C)(C)c2cccc(OC)c2)cc(N2CCCCS2(=O)=O)c1` has an inhibition of 1.96%.
`CCCCc1nc2nc(N)nc(N)c2cc1CCC` was tested, and the inhibition was 1.72%.
Work on `Cc1nccn1CCNC(=O)CN1CCC2(CCC1=O)CC(=O)c1ccccc1O2` (stereo not given) yielded an inhibition of 8.32%.
For `Cc1[nH]c(C)c(-c2ccc(Oc3cccc(Cl)c3)cc2)c(=O)c1Cl`, the inhibition was 9.05%.
In the case of `O=c1cc(NCCCNCc2cccc(OC(F)(F)C(F)F)c2)[nH]c2ccccc12`, the inhibition is reported as 6.11%.
With `Cc1cc2nc(-c3ccc(/C=C/C(=O)NC4CCCCC4)cc3)[nH]c2cc1C` the inhibition was 0.61%.
`N#Cc1ccc(C(=O)Nc2cc(-c3cccc(O)c3)cc3[nH]ncc23)cc1` was tested, and the inhibition was 2.57%.
Work on `CC(C)NCc1cccc(-c2ccc(-c3nc4cc(C(F)(F)F)ccc4[nH]3)cc2)c1` yielded an inhibition of 7.38%.
Compound `CC(=O)N1N=C(c2ccc(F)cc2)Sc2c1nc(-c1ccccc1)n2C(C)=O` has an inhibition of 8.6%.
For `Cc1ccc(CN2CCCN(Cc3cccc(C(=O)Nc4ccc(C(C)(C)C)cc4)c3)CC2)s1`, the inhibition was 7.92%.
`COc1ccc(C(=O)N[C@@H](CC(C)C)C(=O)NC2CC[C@@H](C)N(C(=O)Nc3ccc(Cl)cc3)CC2=O)cc1OCCN1CCOCC1` (stereo not given in full) gave an inhibition of 2.44%.
